30 compounds from PubChem BioAssay (NCATS) can be followed below.

Results filed as inconclusive are left out. Entries that show only a call come without a potency. Calls of active or inactive are those of the source. Calls come from the whole dose curve; as a rule, active = well fitted inhibition curve with a large enough effect; inconclusive = small, poorly fitted or top-dose-only effect; inactive = no such curve, though single readings can be large or run the other way.
Potency is the fitted concentration of half-maximal effect.

A short description of the assay: Counterscreen for APE1 Inhibitors: Fluorescent Dye Displacement Validation Assay (AID 1707). Conditions: fluorescent dye displacement from DNA; series mostly up to 57.1 µM. From the text:
In order to distinguish true inhibitors of DNA-processing enzymes from promiscuous DNA-binding compounds among screening assay hits, we developed a homogeneous and miniaturized assay based on fluorescent dye displacement test as originally described by Tse and Boger (Accounts of Chemical Research (2004) 37: 61-69). The assay is based on the strong enhancement of fluorescence when Thiazole Orange (ThO) binds to double-stranded DNA: conversely, in the presence of a DNA-binding compound, Thiazole Orange is displaced from the DNA and its fluorescence is reduced.
Buffer. 50 mM Tris-HCl (pH7.5) containing 50mM NaCl, 2 mM MgCl2, and 0.01% Tween-20.
Buffer containing 250 nM ThO in columns 3 and 4 as negative control (no dsDNA).
Reaction mixture: 250 nM ThO and 50 nM dsDNA at final concentration dispensed throughout the plate: in columns 1, 2, 5-48. Column 1 is neutral (100% activity).
5''TAMRA- TC ACC FTC GTA CGA CTC
3'' AG TGG GAG CAT GCT GAG
where F denotes tetrahydrofuran.
Control: Pintool transfer of control compound WB64 (W4761, Sigma-Aldrich) to column 2 of all assay plates as a two-fold 16-point dilution in duplicate (concentration range 5.75 uM - 0.175 nM).
Four uL of reaction mixtures were dispensed to 1536-well Greiner black solid bottom plates. Compounds (23 nL) were transferred […] in order to measure the endpoint fluorescence using 480 nm excitation and 540 nm emission fluorescence protocol.
(Counterscreens check selectivity or assay interference.)
Take `NCC1(CC(=O)O)CCCCC1`: the Potency result is “inactive”.

Consider `CCn1cc(C(=O)O)c(=O)c2ccc(C)nc21`, for which the Potency result was “inactive”.

On to `CN1C[C@H](CNC(=O)OCc2ccccc2)C[C@@H]2c3cccc4c3c(cn4C)C[C@H]21`, for which the Potency result was “inactive”.

For `O=C1NCN(c2ccccc2)C12CCN(CC1COc3ccccc3O1)CC2` (stereo not given), the Potency entry is “inactive”.

Turning to `Fc1ccc(C(OCCN2CCN(CCCc3ccccc3)CC2)c2ccc(F)cc2)cc1`, the Potency entry is “inactive”.

Take `O=c1[nH]c2ccccc2n1CCCN1CCC(n2c(=O)[nH]c3cc(Cl)ccc32)CC1`: the Potency entry was “inactive”.

In the case of `c1ccc(C2CC2)c(OCC2=NCCN2)c1`, the Potency result was “inactive”.

On to `c1ccc2c(c1)OCC(C1=NCCN1)O2` (stereo not given), for which the Potency entry was “inactive”.

For `C=C(C)[C@H]1Cc2c(ccc3c2O[C@@H]2COc4cc(OC)c(OC)cc4[C@@H]2C3=O)O1`, the Potency result was “inactive”.

Regarding `Cc1ccc(S(=O)(=O)N[C@@H](CCCCN)C(=O)CCl)cc1`, the Potency result is “inactive”.

For the compound `N#CC(C#N)=Cc1ccc(O)c(O)c1`, the Potency result was “inactive”.

Take `CCCC(C)(COC(N)=O)COC(=O)NC(C)C` (stereo not given): the Potency entry was “inactive”.

Take `NCC(CC(=O)O)c1ccc(Cl)cc1` (stereo not given): the Potency entry was “inactive”.

As for `COc1ccccc1N1CCNCC1`, the Potency result is “inactive”.

For `Nc1ccncc1`, the Potency result is “inactive”.

Take `NCC(O)c1ccc(O)cc1` (stereo not given): the Potency entry is “inactive”.

As to `Cc1cccc(C)c1NC1=NCCCS1`, the Potency entry was “inactive”.

As to `CCC1(C2=NCCN2)Cc2ccccc2O1` (stereo not given), the Potency entry is “inactive”.

For `COC[C@H]1OC(=O)c2coc3c2[C@@]1(C)C1=C(C3=O)C2CCC(=O)[C@@]2(C)C[C@H]1OC(C)=O` (stereo not given in full), the Potency result was “inactive”.

In the case of `CC(=O)[C@H]1CC[C@H]2[C@@H]3CC[C@H]4C[C@H](O)CC[C@]4(C)[C@H]3C(=O)C[C@]12C`, the Potency result is “inactive”.

As for `O=c1[nH]c2ccccc2n1C1CCN(CCCC(c2ccc(F)cc2)c2ccc(F)cc2)CC1`, the Potency entry was “inactive”.

`O=c1c(O)c(-c2ccc(O)c(O)c2)oc2cc(O)cc(O)c12`: the Potency was 2510 nM (active).

Regarding `CC(CCc1ccccc1)NC(C)C(O)c1ccc(O)cc1` (stereo not given), the Potency result is “inactive”.

`Clc1cccc(N2CCNCC2)c1`: the Potency entry is “inactive”.

As to `NN=C(N)N`, the Potency entry was “inactive”.

`Cc1ncc(CNC(=O)N(CCCl)N=O)c(N)n1`: the Potency entry is “inactive”.

In the case of `CCCN1CCC[C@@H]2Cc3nc(N)ncc3C[C@H]21`, the Potency entry was “inactive”.

Take `CNCC(O)c1ccc(O)cc1` (stereo not given): the Potency entry is “inactive”.

As to `COc1ccc(Cc2nccc3cc(OC)c(OC)cc23)cc1OC`, the Potency result is “inactive”.

Regarding `CC[N+](CC)(CC)CC`, the Potency result is “inactive”.
